Potency and max activation data for eleven molecules are collected here from PubChem BioAssay (Tox21).

Experiment [1] in a line: Caspase-3/7 induction in HepG2 cells by small molecules, qHTS assay (AID 1346978). Also: nearly all actives have a fitted effect of over 15% in size. Also: potency is read from the fitted curve at half-maximal effect. In a few lines: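 Wild-type HepG2 cells, 2,000/well, settled 5 hr at 37 C and 5% CO2, then compound-treated for 17 hr; caspase-3/7 activity read by luminescent Caspase-Glo 3/7 after 30 min at room temperature.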
Experiment [2] is described as follows: Caspase-3/7 induction in CHO-K1 cells by small molecules, qHTS cell viability counter screen (AID 1346979). Also: nearly all actives have a fitted effect of over 35% in size. Also: potency is read from the fitted curve at half-maximal effect. In a few lines: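 To flag cytotoxic compounds, treated CHO-K1 wild-type cells were given CellTiter-Fluor at 16hr and read fluorescently after 1hr at 37C; the caspase-3/7 luminescence was measured in these same wells.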
(qHTS replaces the single test concentration by a dilution series.)

A short description of experiment [3]: Caspase-3/7 induction in CHO-K1 cells by small molecules, qHTS assay (AID 1346980). Also: nearly all actives have a fitted effect of over 15% in size. A digest of the protocol:
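Wild-type CHO-K1 cells exposed to compounds for 17hr at 37 C, 5% CO2. Caspase-3/7 activity then measured by Caspase-Glo 3/7 luminescence after 30min at room temperature.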

Experiment [4] is described as follows: Caspase-3/7 induction in HepG2 cells by small molecules, qHTS cell viability counter screen (AID 1346981). Also: nearly all actives have a fitted effect of over 30% in size. Also: potency is read from the fitted curve at half-maximal effect. A digest of the protocol:
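Treatment of HepG2 cells with DMSO-delivered compounds ran 16 hr at 37 C following a 5-hr pre-incubation of 2,000 cells/well. CellTiter-Fluor fluorescence, read after 1 hr, served as the viability measure in a qHTS format.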

For experiment [5], the target named is Cytochrome P450 2C9 (Homo sapiens) (UniProt P11712). Kind of experiment: Cytochrome P450 Family 2 Subfamily C Member 9 (CYP2C9) small molecule antagonists: luciferase reporter qHTS assay (AID 1671198). Also: nearly all actives have a fitted effect of over 50% in size. Also: potency is read from the fitted curve at half-maximal effect. A digest of the protocol:
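P450-Glo proluciferin substrate with CYP2C9 enzyme; 10 min RT preincubation, then NADPH regeneration 1 h at 37C; luciferin detection reagent 20 min RT, luminescence in relative luminescence units.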
In general terms: A reporter such as luciferase makes a cellular process visible.

For experiment [6], the target named is Cytochrome P450 1A2 (Homo sapiens) (UniProt P05177). Kind of experiment: Cytochrome P450 Family 1 Subfamily A Member 2 (CYP1A2) small molecule antagonists: luciferase reporter qHTS assay (AID 1671199). Also: nearly all actives have a fitted effect of over 50% in size. Also: potency is read from the fitted curve at half-maximal effect. In a few lines: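 Read-out is luminescence from luciferin detection reagent (20 min) proportional to CYP1A2 activity; compounds in DMSO preincubated 10 min with enzyme and proluciferin substrate, then NADPH regeneration solution, 1 h, room temperature.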

The target of experiment [7] is Voltage-gated inwardly rectifying potassium channel KCNH2 (Homo sapiens) (UniProt Q12809). Kind of experiment: Human Ether-a-go-go-Related Gene (hERG) channel small molecule antagonists: fluorescence cell-based qHTS assay (AID 1671200). Also: nearly all actives have a fitted effect of over 50% in size. Also: potency is read from the fitted curve at half-maximal effect. A digest of the protocol: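 Measured: Tl+ flux via fluorescence (480/540 nm) in hERG-expressing U2OS cells after 1 h dye loading at room temperature.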
On the technique in general: Block of hERG is tested as a sign of cardiac risk.

In experiment [8] the target is Cytochrome P450 3A4 (Homo sapiens) (UniProt P08684). Kind of experiment: Cytochrome P450 Family 3 Subfamily A Member 4 (CYP3A4) small molecule antagonists: luciferase reporter qHTS assay (AID 1671201). Also: nearly all actives have a fitted effect of over 50% in size. Also: potency is read from the fitted curve at half-maximal effect. A digest of the protocol:
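Setup: enzyme-substrate mix, compound pin transfer, 10 min RT. Reaction: NADPH regeneration solution, 1 h RT. Readout: detection reagent stops turnover, luminescence measured after 20 min, expressed in relative luminescence units.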

The target of experiment [9] is Nuclear receptor subfamily 1 group I member 2 (Homo sapiens) (UniProt O75469). Kind of experiment: Human pregnane X receptor (PXR) small molecule agonists, qHTS assay (AID 1346982). Also: nearly all actives have a fitted effect of over 35% in size. Also: potency is read from the fitted curve at half-maximal effect. In a few lines:
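Stable HepG2 line reporting PXR-mediated CYP3A4 expression via luciferase. Treatment: 24 hr with compounds in DMSO at 37 C. Detection: ONE-Glo luminescence.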

The target in experiment [10] is Cytochrome P450 2D6 (Homo sapiens) (UniProt P10635). The experiment in a line: Cytochrome P450 Family 2 Subfamily D Member 6 (CYP2D6) small molecule antagonists: luciferase reporter qHTS assay (AID 1671196). Also: nearly all actives have a fitted effect of over 50% in size. Also: potency is read from the fitted curve at half-maximal effect. In a few lines:
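Chemicals tested for interference with CYP2D6 activity; proluciferin substrate, NADPH regeneration, 1 h at room temperature, luminescent detection.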

Experiment [11] deals with Cytochrome P450 2C19 (Homo sapiens) (UniProt P33261). Kind of experiment: Cytochrome P450 Family 2 Subfamily C Member 19 (CYP2C19) small molecule antagonists: luciferase reporter qHTS assay (AID 1671197). Also: nearly all actives have a fitted effect of over 65% in size. Also: potency is read from the fitted curve at half-maximal effect. In a few lines:
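CYP2C19 P450-Glo, 1536-well qHTS. Cpd + enzyme/proluciferin substrate 10 min RT; + NADPH regen, 37C 1 h; stop with luciferin detection reagent, 20 min RT, luminescence (RLU). Pos ctrl ketoconazole.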

Experiment [12] addresses Nuclear receptor subfamily 1 group I member 2 (Rattus norvegicus) (UniProt Q9R1A7). The experiment in a line: Rat pregnane X receptor (rPXR) activation by small molecules, qHTS assay (AID 1346983). Also: nearly all actives have a fitted effect of over 20% in size. The settings on record: rPXR luciferase reporter cells, One-Glo luminescence, 24 h; max activation: stronger effect = higher value. A digest of the protocol:
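Cell-based rPXR activation assay: rPXR cells, 2,000 per well, rested 5hr at 37 C, then exposed to compounds in DMSO for 24 hr at 37 C. Luciferase activity read by One-Glo luminescence after 30 min at room temperature.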

The target in experiment [13] is Nuclear receptor subfamily 1 group I member 2 (Homo sapiens) (UniProt O75469). The experiment in a line: CYP3A4 induction through human pregnane X receptor (PXR) by small molecules, qHTS assay (AID 1346984). Also: nearly all actives have a fitted effect of over 40% in size. In a few lines: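 After 24 h at 37C with compound, DPX-2 cells (HepG2, co-transfected PXR response element and CYP3A4 promoter-luciferase) got 3uM final P450-Glo Luciferin-IPA for 3 h; One-Glo luminescence followed.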

Experiment [14] has the same target. The experiment in a line: Human pregnane X receptor (PXR) activation by small molecules, qHTS assay (AID 1346985). Also: nearly all actives have a fitted effect of over 40% in size. In a few lines:
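DPX-2 cells (HepG2 co-transfected with a PXR response element and a CYP3A4-promoter luciferase construct) were seeded at 2,000 per well, rested 5 hr at 37C, then exposed to DMSO-dissolved compounds for 24 hr. Activation was read as luciferase luminescence.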

SMILES strings stand for the structures. Results filed as inconclusive are left out. Where a structure was tested more than once in an assay, its records may differ in their call. Activity calls are given as the source filed them. Calls follow the shape of the dose curve; as a rule, active = well fitted curve in the direction sought with a large enough effect in the repeat runs; inconclusive = weak or mixed curves; inactive = no such curve, though single readings can be large; an effect the other way counts as inactive or inconclusive.
% is scaled to controls: 0 for no effect and ±100 for the full control effect.

Chain of Cytochrome P450 3A4 (Homo sapiens) (P08684 whole entry, looked up): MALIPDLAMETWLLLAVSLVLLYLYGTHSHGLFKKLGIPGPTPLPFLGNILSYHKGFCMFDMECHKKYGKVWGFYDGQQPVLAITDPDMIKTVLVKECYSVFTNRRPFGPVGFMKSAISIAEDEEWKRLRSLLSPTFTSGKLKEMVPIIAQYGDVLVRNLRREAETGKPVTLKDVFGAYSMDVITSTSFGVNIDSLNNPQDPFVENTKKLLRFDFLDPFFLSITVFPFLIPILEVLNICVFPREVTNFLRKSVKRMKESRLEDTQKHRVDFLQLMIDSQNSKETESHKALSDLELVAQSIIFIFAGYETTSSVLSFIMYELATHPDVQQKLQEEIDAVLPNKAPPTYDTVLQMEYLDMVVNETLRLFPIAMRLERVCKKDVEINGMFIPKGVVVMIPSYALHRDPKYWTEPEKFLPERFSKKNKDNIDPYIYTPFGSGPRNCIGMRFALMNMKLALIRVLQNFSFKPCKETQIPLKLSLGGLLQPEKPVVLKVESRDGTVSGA
Chain of Cytochrome P450 2C9 (Homo sapiens) (P11712 whole entry, looked up): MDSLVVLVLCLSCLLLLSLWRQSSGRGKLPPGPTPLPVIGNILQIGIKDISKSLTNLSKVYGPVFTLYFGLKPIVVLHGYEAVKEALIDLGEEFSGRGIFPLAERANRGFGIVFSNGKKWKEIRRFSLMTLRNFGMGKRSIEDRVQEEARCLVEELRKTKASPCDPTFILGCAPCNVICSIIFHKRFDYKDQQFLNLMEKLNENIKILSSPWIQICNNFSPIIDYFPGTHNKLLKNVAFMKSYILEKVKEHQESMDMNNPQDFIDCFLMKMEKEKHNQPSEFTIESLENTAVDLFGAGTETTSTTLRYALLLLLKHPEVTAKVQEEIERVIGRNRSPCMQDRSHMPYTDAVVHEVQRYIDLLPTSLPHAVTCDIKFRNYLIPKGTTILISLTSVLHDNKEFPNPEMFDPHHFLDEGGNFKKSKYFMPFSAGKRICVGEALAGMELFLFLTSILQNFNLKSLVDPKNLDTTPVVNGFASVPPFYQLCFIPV
Chain of Voltage-gated inwardly rectifying potassium channel KCNH2 (Homo sapiens) (Q12809 whole entry, looked up): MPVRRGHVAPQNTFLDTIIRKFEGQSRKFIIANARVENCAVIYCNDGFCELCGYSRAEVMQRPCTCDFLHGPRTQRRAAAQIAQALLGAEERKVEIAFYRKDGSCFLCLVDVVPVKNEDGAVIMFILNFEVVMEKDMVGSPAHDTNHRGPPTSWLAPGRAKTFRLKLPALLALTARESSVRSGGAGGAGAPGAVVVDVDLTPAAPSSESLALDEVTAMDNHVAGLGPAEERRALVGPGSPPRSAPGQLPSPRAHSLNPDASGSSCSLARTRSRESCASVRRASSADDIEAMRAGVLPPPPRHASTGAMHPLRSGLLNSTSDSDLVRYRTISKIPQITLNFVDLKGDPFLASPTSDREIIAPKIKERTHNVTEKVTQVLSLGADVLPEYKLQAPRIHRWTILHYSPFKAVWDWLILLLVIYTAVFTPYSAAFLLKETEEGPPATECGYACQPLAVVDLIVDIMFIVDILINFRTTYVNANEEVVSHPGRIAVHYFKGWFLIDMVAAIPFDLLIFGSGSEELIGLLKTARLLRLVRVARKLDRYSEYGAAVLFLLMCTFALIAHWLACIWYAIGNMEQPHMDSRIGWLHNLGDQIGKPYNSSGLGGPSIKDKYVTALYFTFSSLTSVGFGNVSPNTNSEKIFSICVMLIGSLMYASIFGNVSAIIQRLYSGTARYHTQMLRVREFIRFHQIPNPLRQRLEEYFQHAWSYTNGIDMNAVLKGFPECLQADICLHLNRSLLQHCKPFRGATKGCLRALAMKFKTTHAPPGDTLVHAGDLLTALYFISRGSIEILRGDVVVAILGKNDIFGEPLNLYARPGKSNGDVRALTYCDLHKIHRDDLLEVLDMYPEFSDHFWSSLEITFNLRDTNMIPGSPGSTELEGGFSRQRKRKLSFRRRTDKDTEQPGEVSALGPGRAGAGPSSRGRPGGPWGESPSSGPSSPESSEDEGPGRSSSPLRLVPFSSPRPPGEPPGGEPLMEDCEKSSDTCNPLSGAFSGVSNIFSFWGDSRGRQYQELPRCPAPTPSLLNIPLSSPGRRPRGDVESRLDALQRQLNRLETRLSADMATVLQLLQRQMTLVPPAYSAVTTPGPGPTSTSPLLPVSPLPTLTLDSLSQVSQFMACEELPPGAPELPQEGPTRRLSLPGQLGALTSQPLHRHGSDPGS
Chain of Nuclear receptor subfamily 1 group I member 2 (Homo sapiens) (O75469 whole entry, looked up): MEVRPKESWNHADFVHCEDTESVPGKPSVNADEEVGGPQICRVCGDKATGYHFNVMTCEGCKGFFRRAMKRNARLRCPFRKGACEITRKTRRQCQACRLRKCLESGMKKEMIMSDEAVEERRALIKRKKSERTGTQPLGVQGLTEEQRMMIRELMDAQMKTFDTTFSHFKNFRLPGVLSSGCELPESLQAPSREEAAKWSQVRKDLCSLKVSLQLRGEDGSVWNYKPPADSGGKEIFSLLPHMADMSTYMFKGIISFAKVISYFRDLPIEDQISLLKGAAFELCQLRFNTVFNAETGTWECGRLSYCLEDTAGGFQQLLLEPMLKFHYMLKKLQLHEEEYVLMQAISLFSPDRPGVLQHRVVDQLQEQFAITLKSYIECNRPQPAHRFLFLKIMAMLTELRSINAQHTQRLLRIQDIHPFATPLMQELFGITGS
Chain of Cytochrome P450 2D6 (Homo sapiens) (P10635 whole entry, looked up): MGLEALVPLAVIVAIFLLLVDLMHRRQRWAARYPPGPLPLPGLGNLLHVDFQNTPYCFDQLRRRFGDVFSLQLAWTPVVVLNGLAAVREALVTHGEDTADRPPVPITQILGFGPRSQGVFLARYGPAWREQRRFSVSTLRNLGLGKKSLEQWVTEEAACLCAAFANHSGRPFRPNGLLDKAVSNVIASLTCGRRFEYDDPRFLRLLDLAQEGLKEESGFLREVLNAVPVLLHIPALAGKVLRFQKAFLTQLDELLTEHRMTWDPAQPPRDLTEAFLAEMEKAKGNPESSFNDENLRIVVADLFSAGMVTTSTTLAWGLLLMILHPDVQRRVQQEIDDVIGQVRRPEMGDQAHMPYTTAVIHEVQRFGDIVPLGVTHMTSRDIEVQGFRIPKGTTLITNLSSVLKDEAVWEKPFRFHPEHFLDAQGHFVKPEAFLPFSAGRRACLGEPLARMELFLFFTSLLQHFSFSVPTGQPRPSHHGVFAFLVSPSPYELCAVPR
Chain of Cytochrome P450 2C19 (Homo sapiens) (P33261 whole entry, looked up): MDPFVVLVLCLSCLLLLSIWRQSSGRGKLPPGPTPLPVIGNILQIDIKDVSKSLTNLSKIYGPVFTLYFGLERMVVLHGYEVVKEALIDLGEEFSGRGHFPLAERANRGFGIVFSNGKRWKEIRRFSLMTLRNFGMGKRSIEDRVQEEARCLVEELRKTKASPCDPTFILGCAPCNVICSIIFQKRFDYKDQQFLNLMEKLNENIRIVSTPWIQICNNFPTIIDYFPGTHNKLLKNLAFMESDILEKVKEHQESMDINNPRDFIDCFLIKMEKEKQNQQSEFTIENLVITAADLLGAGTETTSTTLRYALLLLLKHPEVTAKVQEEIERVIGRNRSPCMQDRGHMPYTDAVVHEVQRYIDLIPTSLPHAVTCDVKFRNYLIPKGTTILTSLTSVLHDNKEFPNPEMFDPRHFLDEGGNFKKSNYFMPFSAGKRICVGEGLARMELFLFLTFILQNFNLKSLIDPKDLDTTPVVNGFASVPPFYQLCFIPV
Chain of Cytochrome P450 1A2 (Homo sapiens) (P05177 whole entry, looked up): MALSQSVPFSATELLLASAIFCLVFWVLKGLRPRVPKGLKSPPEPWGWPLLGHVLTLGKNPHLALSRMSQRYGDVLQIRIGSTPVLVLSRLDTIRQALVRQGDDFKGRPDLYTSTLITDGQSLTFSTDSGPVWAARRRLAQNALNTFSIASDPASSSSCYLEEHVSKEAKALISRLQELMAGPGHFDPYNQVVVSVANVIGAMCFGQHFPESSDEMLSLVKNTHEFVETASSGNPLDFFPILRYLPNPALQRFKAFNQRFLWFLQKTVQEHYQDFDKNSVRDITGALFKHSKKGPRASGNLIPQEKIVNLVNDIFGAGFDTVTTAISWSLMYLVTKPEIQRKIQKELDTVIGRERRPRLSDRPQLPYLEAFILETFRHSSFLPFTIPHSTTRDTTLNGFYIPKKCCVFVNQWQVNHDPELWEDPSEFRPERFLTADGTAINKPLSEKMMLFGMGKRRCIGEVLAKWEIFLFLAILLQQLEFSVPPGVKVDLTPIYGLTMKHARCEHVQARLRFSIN
Chain of Nuclear receptor subfamily 1 group I member 2 (Rattus norvegicus) (Q9R1A7 whole entry, looked up): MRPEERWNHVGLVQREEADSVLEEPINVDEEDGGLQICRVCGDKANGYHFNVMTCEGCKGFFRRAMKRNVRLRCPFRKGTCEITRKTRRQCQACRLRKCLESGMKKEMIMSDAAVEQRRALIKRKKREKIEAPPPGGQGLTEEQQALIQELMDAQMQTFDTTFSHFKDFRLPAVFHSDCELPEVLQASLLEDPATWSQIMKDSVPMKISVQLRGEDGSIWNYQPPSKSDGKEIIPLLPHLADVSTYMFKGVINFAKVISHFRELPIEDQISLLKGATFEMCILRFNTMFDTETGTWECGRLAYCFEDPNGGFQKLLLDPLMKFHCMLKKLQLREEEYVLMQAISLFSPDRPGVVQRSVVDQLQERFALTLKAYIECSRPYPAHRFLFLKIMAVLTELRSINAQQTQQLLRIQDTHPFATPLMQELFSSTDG

For the molecule `CNC(=S)NN`, the Potency was 61.1 µM (active) in experiment [1], 19.3 µM (active) in experiment [2], 39.9 µM (active) in experiment [5] and 39.9 µM (active) in [6]. Also, the Potency result in experiment [3], in [4], in experiment [7] and in experiment [8] was “inactive” throughout.
On to `CS(C)(=O)=O`, for which the Potency entry in experiment [1], in experiment [2], in experiment [4], in experiment [9], in experiment [10] and in experiment [11] was “inactive” throughout. The Potency entry in experiment [5], in [6], in experiment [7] and in experiment [8] was “inactive” each time.
Turning to `Nc1cc(Cl)c([N+](=O)[O-])cc1O`, the Potency result in experiment [1], in [3], in [10], in [11] and in experiment [7] was “inactive” throughout. Further, the Potency in experiment [2] was 68 µM (active); in experiment [5] it was 31.5 µM (active); in experiment [6] it was 19.9 µM (active).
As to `O=Nc1ccc(NO)cc1`, the Potency entry in experiment [1], in experiment [3], in experiment [10], in experiment [5], in [6] and in experiment [7] was “inactive” each time. Moreover, the Potency in [2] is 63.6 µM (active).
For the molecule `CC(=O)Nc1ccc(O)cc1`, the Potency result in [1], in experiment [2], in [4], in experiment [9], in experiment [11] and in experiment [5] was “inactive” throughout. In addition, the Potency result in experiment [7] was “inactive”. Moreover, in experiment [10], the Potency was 32.9 µM (active) and inactive.
On to `CCOC(OCC)C(=O)c1ccccc1`, for which the Potency result in experiment [1], in experiment [2], in [4], in [9], in experiment [10] and in experiment [11] was “inactive” in each case. The Potency result in experiment [5], in [7] and in experiment [8] was “inactive” throughout. Also, the Potency in experiment [6] is 31.7 µM (active).
For the molecule `ClC/C=C\CCl`, the Potency result in experiment [1], in experiment [2], in experiment [3], in experiment [4], in experiment [5] and in experiment [7] was “inactive” each time. In addition, in experiment [8], the Potency entry is “inactive”. Further, the Potency was 33.1 µM (active) in experiment [11] and 11.7 µM (active) in experiment [6].
For the molecule `C=C[C@](C)(O)CC[C@@H]1[C@@]2(C)CCCC(C)(C)[C@@H]2CC[C@@]1(C)O`, the Potency is 68.6 µM (active) in [1]; 54.5 µM (active) in experiment [2]; 9.69 µM (active) in experiment [9]; 1 µM (active) in [11]; 3.17 µM (active) in experiment [5]; 31.7 µM (active) in [6]. Further, the Potency in experiment [8] is 5.03 µM (active). In addition, the Potency entry in experiment [3] is “inactive”.
Consider `O=C1NC2CCCCN2C12CCN(CCCN1c3ccccc3CCc3ccc(Cl)cc31)CC2` (centres undefined), for which the Potency in experiment [1] is 29.8 µM (active); in [2] it was 26.6 µM (active); in [4] it was 29.8 µM (active); in [10] it was 7.76 µM (active); in experiment [7], 0.756 µM (active). In addition, the Potency result in experiment [9], in [5], in experiment [6] and in experiment [8] was “inactive” throughout.
With `CC(C)N=C(N)/N=C(\N)Nc1ccc(Cl)cc1`, the Potency entry in [1], in [4], in experiment [9], in experiment [13], in experiment [14] and in experiment [8] was “inactive” each time. Further, the results for the Potency in experiment [2], in [10] and in experiment [11] were 11.9 µM (active), 5.49 µM (active) and 15.5 µM (active), respectively. Further, the max activation in experiment [12] was -16.8% (inactive).
Turning to `[O]=[Zr]`, the Potency entry in experiment [1], in experiment [2], in [3], in experiment [4], in experiment [7] and in experiment [8] was “inactive” throughout. Also, the Potency in [6] is 35.4 µM (active).
